# Unmarked numbers belong to inactive results. Records with an inconclusive call do not appear. A call without a number means that no potency is given here. Active and inactive are the calls of the source. Unless noted, calls come from the whole dose curve; as a rule, active = well fitted curve in the direction sought with a large enough effect; inconclusive = small, poorly fitted or top-dose-only effect, or another doubt; inactive = no such curve, though single readings can be large; an effect the other way counts as inactive or inconclusive.
# How the values were obtained:
# [1] = target: Glucocorticoid receptor (Homo sapiens) (UniProt P04150); assay: GR-GFP Redistribution (AID 450;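 active = compounds whose dose series gives a full or clear partial fitted curve of increased nuclear translocation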; note: potency is the fitted concentration of half-maximal effect); details: U2OS GR-GFP nuclear translocation, laser cytometry, 2 h
# Chain of Glucocorticoid receptor (Homo sapiens) (P04150 whole entry, looked up, the tested form may be a part): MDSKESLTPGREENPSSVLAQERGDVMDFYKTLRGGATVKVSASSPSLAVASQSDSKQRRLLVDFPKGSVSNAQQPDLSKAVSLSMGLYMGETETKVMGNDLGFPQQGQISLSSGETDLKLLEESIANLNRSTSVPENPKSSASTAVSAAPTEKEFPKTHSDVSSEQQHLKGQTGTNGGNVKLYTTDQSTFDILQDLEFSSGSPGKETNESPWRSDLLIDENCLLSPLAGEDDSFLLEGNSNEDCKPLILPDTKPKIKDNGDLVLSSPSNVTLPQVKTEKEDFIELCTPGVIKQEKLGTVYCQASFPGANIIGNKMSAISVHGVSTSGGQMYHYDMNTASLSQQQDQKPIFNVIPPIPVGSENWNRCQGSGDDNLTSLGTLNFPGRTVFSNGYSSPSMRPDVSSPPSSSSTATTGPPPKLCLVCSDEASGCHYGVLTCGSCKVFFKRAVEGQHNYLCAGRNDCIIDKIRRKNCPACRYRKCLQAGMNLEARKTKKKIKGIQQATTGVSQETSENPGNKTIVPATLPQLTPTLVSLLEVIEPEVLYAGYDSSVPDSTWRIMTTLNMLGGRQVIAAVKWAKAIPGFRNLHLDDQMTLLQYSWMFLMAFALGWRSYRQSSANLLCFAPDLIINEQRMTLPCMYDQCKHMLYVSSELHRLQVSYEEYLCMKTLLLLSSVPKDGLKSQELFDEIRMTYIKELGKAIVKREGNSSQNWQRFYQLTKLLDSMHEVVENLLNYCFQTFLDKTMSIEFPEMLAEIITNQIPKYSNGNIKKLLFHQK
# [2] = target: Glucocorticoid receptor (Homo sapiens) (UniProt P04150); assay: GR-EFC Redistribution (AID 451; calls by dose curve; note: potency is the fitted concentration of half-maximal effect); details: CHO-K1 GR-EFC translocation, beta-gal luminescence, 2 h
# Procedure, shortened: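 Translocation of GR-ED fusion to nuclear EA restores b-gal, read by luminescence after 1 h room-temperature detection. Engineered CHO-K1 biosensor cells, 1,000/well, exposed 2 h at 37 C to titrations up to 46 uM final.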
# [3] = target: Mitogen-activated protein kinase 10 (Mus musculus) (UniProt Q61831); assay: JNK3 AlphaScreen Assay (AID 530; active = well fitted curve in either direction with a large enough effect, not every such curve was filed as active;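 note: kinase came from lysate of stimulated human HepG2 cells; signal reports phosphorylation of biotinylated GST-cJun 1-79 at Ser73 with 10 µM ATP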); details: JNK3 lysate, c-Jun phosphorylation; series mostly up to 57.1 µM
# Procedure, shortened: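 Compound titrations were preincubated 15 minutes at room temperature with substrate, antibody and pre-activated JNK3-containing HepG2 lysate. Reactions were started with 10 uM ATP and stopped with EDTA-containing bead buffer for AlphaScreen detection.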
# [4] = target: 3',5'-cyclic-AMP phosphodiesterase 4B (Homo sapiens) (UniProt Q07343); assay: qHTS Assay for Inhibitors of PDE-IV (AID 607; active = well fitted activation curve with a large enough effect in the main read-out, with a control signal flat, not every such curve was filed as active); details: HEK293 ACTOne CNG channel cells, membrane potential fluorescence; series mostly up to 22.9 µM
# Chain of 3',5'-cyclic-AMP phosphodiesterase 4B (Homo sapiens) (Q07343 whole entry, looked up): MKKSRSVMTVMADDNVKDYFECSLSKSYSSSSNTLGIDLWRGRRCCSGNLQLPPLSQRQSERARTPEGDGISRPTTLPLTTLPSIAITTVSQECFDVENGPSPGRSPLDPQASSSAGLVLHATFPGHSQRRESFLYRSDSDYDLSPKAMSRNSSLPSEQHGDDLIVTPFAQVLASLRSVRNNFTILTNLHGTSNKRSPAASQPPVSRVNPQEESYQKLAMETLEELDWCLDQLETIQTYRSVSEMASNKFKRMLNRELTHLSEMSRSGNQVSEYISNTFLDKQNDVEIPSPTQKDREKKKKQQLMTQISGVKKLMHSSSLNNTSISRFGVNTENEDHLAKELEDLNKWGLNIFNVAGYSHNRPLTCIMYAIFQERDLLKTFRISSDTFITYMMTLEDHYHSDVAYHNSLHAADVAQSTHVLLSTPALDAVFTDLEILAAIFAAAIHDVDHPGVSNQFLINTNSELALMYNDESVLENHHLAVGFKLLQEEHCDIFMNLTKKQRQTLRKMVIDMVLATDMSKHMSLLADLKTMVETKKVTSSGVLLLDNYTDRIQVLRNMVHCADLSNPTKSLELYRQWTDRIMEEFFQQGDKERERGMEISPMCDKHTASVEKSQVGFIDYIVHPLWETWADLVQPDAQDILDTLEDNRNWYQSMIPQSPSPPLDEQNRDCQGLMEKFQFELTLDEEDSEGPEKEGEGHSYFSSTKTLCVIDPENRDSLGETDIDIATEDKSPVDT
# Procedure, shortened: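 Live HEK293 cells with a modified cyclic nucleotide-gated (CNG) channel report intracellular cAMP via membrane-potential dye fluorescence (ex 535/em 590 nm). Endogenous PDE-IV was targeted. Compounds were tested at up to 22.9 uM final; RO 20-1724 100 uM served as control.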
# [5] = target: Cytochrome P450 2C19 (Homo sapiens) (UniProt P33261); assay: qHTS Assay for Inhibitors and Substrates of Cytochrome P450 2C19 (AID 899); details: recombinant CYP2C19, luciferin-H EGE luminescence; series mostly up to 57.1 µM; note: potency is the fitted concentration of half-maximal effect; nearly all actives have a fitted effect of over 60% in size
# Chain of Cytochrome P450 2C19 (Homo sapiens) (P33261 whole entry, looked up): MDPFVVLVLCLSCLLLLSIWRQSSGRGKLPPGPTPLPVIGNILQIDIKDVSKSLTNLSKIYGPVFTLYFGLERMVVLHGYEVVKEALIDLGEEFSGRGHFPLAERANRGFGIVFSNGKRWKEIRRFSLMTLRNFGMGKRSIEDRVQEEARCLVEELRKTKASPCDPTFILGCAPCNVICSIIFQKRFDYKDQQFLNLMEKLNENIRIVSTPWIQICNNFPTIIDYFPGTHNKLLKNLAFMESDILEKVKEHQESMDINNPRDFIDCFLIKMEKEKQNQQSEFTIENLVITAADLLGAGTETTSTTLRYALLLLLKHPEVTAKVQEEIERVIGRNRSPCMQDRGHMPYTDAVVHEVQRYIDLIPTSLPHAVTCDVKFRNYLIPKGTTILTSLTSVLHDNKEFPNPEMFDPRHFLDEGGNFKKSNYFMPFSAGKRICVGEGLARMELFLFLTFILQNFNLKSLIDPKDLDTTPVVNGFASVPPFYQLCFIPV
# Procedure, shortened: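 Luminescence readout of luciferin formed from 10uM Luciferin-H EGE (KM level) by 5 nM CYP2C19 in 50mM KPO4. 60 min NADPH-driven reaction at 37C after 10 min compound preincubation; data scaled to 57uM ketoconazole inhibition.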
# [6] = target: Ubiquitin carboxyl-terminal hydrolase 1 (Homo sapiens) (UniProt O94782); assay: Inhibitors of USP1/UAF1: Pilot qHTS (AID 504865); details: purified USP1/UAF1, Ub-rhodamine cleavage fluorescence; series mostly up to 114 µM;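 note: rhodamine fluorescence freed from ubiquitin-rhodamine substrate followed over time; top concentration of the series differs between compounds; nearly all actives have a fitted effect of over 35% in size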
# Chain of Ubiquitin carboxyl-terminal hydrolase 1 (Homo sapiens) (O94782 whole entry, looked up): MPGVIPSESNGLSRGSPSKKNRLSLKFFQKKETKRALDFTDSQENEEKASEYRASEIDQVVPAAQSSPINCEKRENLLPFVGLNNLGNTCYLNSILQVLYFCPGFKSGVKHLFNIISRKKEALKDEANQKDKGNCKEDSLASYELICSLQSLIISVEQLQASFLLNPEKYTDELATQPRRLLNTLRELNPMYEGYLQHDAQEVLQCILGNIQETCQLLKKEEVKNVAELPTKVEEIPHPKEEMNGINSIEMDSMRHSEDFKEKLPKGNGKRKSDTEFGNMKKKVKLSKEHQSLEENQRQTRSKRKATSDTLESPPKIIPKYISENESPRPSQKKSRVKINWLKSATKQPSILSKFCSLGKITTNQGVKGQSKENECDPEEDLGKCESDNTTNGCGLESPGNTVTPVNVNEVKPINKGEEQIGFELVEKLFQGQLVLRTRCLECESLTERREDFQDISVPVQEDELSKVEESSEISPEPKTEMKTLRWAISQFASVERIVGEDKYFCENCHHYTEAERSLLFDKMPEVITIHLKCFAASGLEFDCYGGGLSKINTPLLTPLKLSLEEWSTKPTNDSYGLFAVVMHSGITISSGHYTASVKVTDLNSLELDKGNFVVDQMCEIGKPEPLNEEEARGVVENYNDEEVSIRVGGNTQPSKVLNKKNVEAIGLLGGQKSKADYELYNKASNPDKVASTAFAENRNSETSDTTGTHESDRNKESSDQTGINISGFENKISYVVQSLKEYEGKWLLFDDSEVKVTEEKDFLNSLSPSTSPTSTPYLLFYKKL
# Procedure, shortened: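 Deubiquitinase activity followed as kinetic rhodamine fluorescence release from 150 nM Ub-Rho. 1 nM USP1/UAF1 with compound, after 15 min room-temperature preincubation, in HEPES pH 7.8 buffer containing TCEP, EDTA, BSA and Tween-20.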
# [7] = target: DNA dC->dU-editing enzyme APOBEC-3G (Homo sapiens) (UniProt Q9HC16); assay: qHTS for inhibitors of Vif-A3G interactions: Validation (AID 588379); details: Vif-A3G protein interaction assay; series mostly up to 46.1 µM
# Chain of DNA dC->dU-editing enzyme APOBEC-3G (Homo sapiens) (Q9HC16 whole entry, looked up): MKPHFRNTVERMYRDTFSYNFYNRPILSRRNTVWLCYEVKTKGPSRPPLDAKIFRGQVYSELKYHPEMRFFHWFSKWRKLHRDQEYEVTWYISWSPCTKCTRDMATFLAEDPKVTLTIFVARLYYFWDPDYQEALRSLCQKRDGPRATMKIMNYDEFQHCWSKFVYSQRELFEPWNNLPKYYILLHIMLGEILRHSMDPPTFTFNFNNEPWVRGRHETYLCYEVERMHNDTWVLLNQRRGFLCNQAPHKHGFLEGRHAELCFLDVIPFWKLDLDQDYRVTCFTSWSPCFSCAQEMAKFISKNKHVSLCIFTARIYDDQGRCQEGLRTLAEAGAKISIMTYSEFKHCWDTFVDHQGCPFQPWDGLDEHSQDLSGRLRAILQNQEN
# Procedure, shortened: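 HeLa cells stably expressing Vif and A3G-eYFP, 700 cells/well, incubated overnight at 37 deg C, then exposed to compound overnight at 37 deg C. Inhibition of Vif-mediated degradation read as increased yellow fluorescence (Ex 488/Em 500-530) by laser-scanning cytometry.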
# [8] = test system: Zika virus NS2B-NS3 protease; assay: Primary screen GU AMC qHTS for Zika virus inhibitors (AID 1347154); details: Zika NS2B-NS3 unlinked protease, AMC fluorogenic substrate; series mostly up to 54.1 µM; note: nearly all actives have a fitted effect of over 70% in size
# Procedure, shortened: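 Fluorogenic AMC-substrate cleavage by noncovalent NS2B-NS3 protease complex (25 nM, pH 8.0 Tris buffer with Tween 20) followed for 15 minutes at room temperature (~20% conversion). Percent inhibition from ex340/em450 signal change, fitted by 4-parameter Hill equation.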
# [9] = Primary qHTS for small molecule stabilizers of the endoplasmic reticulum resident proteome: Secreted ER Calcium Modulated Protein (SERCaMP) assay (AID 1508630); details: SH-SY5Y GLuc-SERCaMP (Gaussia luciferase released on ER calcium loss) secretion, thapsigargin, luminescence; series mostly up to 38.4 µM
# Procedure, shortened: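 GLuc-SERCaMP-expressing SH-SY5Y cells, pretreated 16 h with compound, are challenged with thapsigargin to empty ER calcium stores; after 4 h, coelenterazine is added directly to the medium and luminescence is imaged.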
# [10] = AP1 Signaling Pathway (AID 357; active = well fitted curve in either direction with a large enough effect, not every such curve was filed as active); details: ME-180 (cervical carcinoma) AP-1-bla reporter, EGF-induced, beta-lactamase ratio, 5 h
# Procedure, shortened: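 AP-1-bla ME-180 cells with beta-lactamase reporter under AP-1 response element, stimulated with EC50 EGF; compounds titrated, 5 hours at 37 degrees Celsius. CCF4 read at 460/530 nm ratio; positive and negative modulators judged by AC50.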
# [11] = target: Muscarinic acetylcholine receptor M1 (Rattus norvegicus) (UniProt P08482); assay: qHTS Assay for Antagonists of Acetylcholine Muscarinic M1 Receptor: Kinetic Measurement of Intracellular Calcium Response (AID 943); details: M1-expressing cells, kinetic intracellular calcium fluorescence; series mostly up to 35.3 µM;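 note: Fluo-4 calcium signal as peak divided by basal fluorescence over 4 min; nearly all actives have a fitted effect of over 75% in size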
# Chain of Muscarinic acetylcholine receptor M1 (Rattus norvegicus) (P08482 whole entry, looked up): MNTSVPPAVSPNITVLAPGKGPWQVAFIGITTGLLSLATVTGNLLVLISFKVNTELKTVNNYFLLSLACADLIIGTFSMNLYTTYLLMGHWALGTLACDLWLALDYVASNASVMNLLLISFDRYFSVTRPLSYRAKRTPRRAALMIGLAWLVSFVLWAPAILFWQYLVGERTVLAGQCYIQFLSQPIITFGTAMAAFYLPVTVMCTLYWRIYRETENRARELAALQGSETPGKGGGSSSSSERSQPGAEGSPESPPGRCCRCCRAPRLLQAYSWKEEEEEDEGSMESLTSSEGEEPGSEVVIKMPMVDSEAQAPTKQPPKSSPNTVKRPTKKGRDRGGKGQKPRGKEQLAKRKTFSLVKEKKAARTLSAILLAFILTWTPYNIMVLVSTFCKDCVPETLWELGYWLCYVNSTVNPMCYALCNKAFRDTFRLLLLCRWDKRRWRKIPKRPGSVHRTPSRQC
# Procedure, shortened: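 Rat M1-CHO cells, 2000/well, overnight → Fluo-4 no-wash dye with probenecid, 1 h 37C → compound 10 min, room temp → basal read 6 s → carbachol EC80 (100 nM) → 4 min kinetic read; peak/basal.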
# [12] = qHTS Assay for Identification of Small Molecule Agonists for Thrombopoietin (TPO) Signaling Pathway (AID 917); details: TPO signaling pathway reporter cells, agonist qHTS, stimulated with TPO at its EC50; series mostly up to 38.5 µM
# Procedure, shortened: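 Reporter: GpIIb promoter–luciferase in murine Ba/F3 expressing human TPO receptor. Pre-starved of IL-3 overnight; compounds with 26 pM TPO, 24 hrs, 37 C/5% CO2; luminescence read.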
structure (smiles),measurement,setting,value
Cc1cc(Cn2cnc3c2C[C@@H](C(=O)O)N(C(=O)C(c2ccccc2)c2ccccc2)C3)ccc1N(C)C,Potency,[1],> 46 µM
same,Potency,[2],> 46 µM
same,Potency,[3],inactive
same,Potency,[4],inactive
same,Potency,[5],1.58 µM (active)
same,Potency,[6],inactive
same,Potency,[7],inactive
same,Potency,[8],inactive
same,Potency,[9],inactive
Fc1ccc(C(c2ccc(F)cc2)N2CCN(C/C=C\c3ccccc3)CC2)cc1,"activity change, negative = inhibition",[10]; at 17.2 µM (top of the series),-7.16%
same,"activity change, negative = inhibition",[10]; at 38 µM (top of the series),2.24%
CC(=O)Nc1ccc(OC[C@@H](O)CNC(C)C)cc1,"activity change, negative = inhibition",[10]; at 17.2 µM (top of the series),5.39%
CC(=O)N[C@@H](C(=O)O)C(C)(C)SN=O,"activity change, negative = inhibition",[10]; at 38 µM (top of the series),-1.8%
same,Potency,[11],inactive
CC(C)(C)NC[C@H](O)c1ccc(O)c(CO)c1,Potency,[12],inactive

# Source: PubChem BioAssay (NCATS)
